In PubChem BioAssay one finds z-score data, which are given here for 36 compounds.

Unmarked numbers belong to inactive results.

The test can be described thus: splicing luciferase reporter signal modulators, primary screen, spliceosome inhibition project, cell-based, HEK293, splice +/- reporter (AID 1101).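 Also: HEK293 cells carrying a splicing-competent luciferase reporter gene; test concentration not given here.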 Particulars: luminescence, 24 h, higher = more signal, called active from +8 up or from −8 down. In general terms: A reporter such as luciferase makes a cellular process visible.
As to `COc1ccc(C(O)C2C=CC3C(=O)N(c4ccccc4)C(=O)C3N2Nc2ccc(C#N)cc2)c2ccccc12` (stereo unspecified), the z-score was 1.8.
The result for `COCCOC(=O)N1C(=O)[C@@]2(c3ccccc31)[C@H](C(=O)N1CCN(c3ncccn3)CC1)[C@H]1C(=O)O[C@H](c3ccccc3)[C@H](c3ccccc3)N1[C@@H]2c1ccc(OCCO)cc1` reads -0.471; that for `CC=CC(O)C1C=CC2C(=O)N(c3ccccc3)C(=O)C2N1Nc1ccccc1` (stereo unspecified), -0.0227; that for `Cc1ccc(S[C@]2(C(=O)NCC(F)(F)F)CC(=O)N(Cc3ccccc3)[C@@H]2c2ccc(CO)cc2)cc1`, -0.676.
The result for `[N-]=[N+]=Nc1ccccc1C[C@@]1(C(=O)O)N=C(c2ccc(OCCCO)cc2)O[C@@H]1c1ccccc1` reads -0.282.
On to `COCCCNC(=O)[C@]1(Cc2ccccc2CN=[N+]=[N-])N=C(c2ccc(OCCCO)cc2)O[C@@H]1c1ccccc1`, for which the z-score was -0.697.
Turning to `CC(C)OC(=O)CC(=O)CC(O)c1cccc(C#N)c1` (stereo unspecified), the z-score was -1.69.
Consider `CCCC=C(CCC)[C@@H](NP(=O)(c1ccccc1)c1ccccc1)c1ccc(C(F)(F)F)cc1`, for which the z-score was -0.139.
The result for `CCCN1C(=O)[C@]2(Cc3ccccc3)N=C(c3ccc(OCCCO)cc3)O[C@@H]2c2ccccc21` reads -1.41.
`C[C@]12C(=O)N(CCCCCCO)[C@@H]3C(=O)N(c4ccc(Cl)cc4)CC=CC31O[C@@H]1/C=C\CCCOC(=O)C12` (stereo partly specified): the z-score was -1.54.
`COCCOC(=O)N1C(=O)[C@@]2(c3ccccc31)[C@H](c1ccc(OCCO)cc1)N1[C@H](c3ccccc3)[C@H](c3ccccc3)OC(=O)[C@H]1[C@@H]2C(=O)Nc1nc2ccccc2s1`: the z-score is 0.579.
On to `C=CCN1Cc2ccccc2C[C@@]2(N=C(c3ccc(OCCCO)cc3)O[C@H]2c2ccccc2)C1=O`, for which the z-score is 6.55.
The result for `CN(C)CCCCNC(=O)[C@H]1C[C@H]2C(=O)N3CCC[C@H]3C(=O)N2[C@H]1c1ccc(O)cc1` reads -2.27; that for `COC1(C)CN(Cc2ccccc2Br)[C@H](/C=C/c2ccccc2)[C@H](Cc2ccccc2)O1` (stereo partly specified), -0.792.
The result for `COc1cc(OC)c(C(O)C2C=CC3C(=O)N(c4ccccc4)C(=O)C3N2Nc2ccc(C#N)cc2)cc1Br` (stereo unspecified) reads 1.47; that for `O=C(O)[C@]1(Cc2ccccc2)N=C(c2ccc(OCCCO)cc2)O[C@@H]1c1ccccc1`, 0.771; that for `O=C1c2ccccc2[C@@]2(Cc3ccccc3N(C3CC3)C2=O)[C@H](c2ccc(CO)cc2)N1C1CCCCC1`, -0.402.
As to `COCCOC(=O)N1C(=O)[C@@]2(c3cc(C#CCC(C(=O)OC)C(=O)OC)ccc31)[C@H](c1ccc(OCCO)cc1)N1[C@H](c3ccccc3)[C@H](c3ccccc3)OC(=O)[C@H]1[C@@H]2C(=O)N1CCN(c2ncccn2)CC1`, the z-score was -0.0387.
As for `O=C1O[C@@H](c2ccccc2)[C@@H](c2ccccc2)N2[C@@H](c3ccccc3OCCO)[C@]3(C(=O)Nc4ccc(C#CCCO)cc43)[C@@H](C(=O)N3CCN(c4ncccn4)CC3)[C@H]12`, the figure is -1.09; as for `COc1cc(CO)cc(I)c1O[C@H]1C=C(C(=O)NCCO)C[C@@H](N(CC2CCCCC2)C(=O)c2ccc(C(F)(F)F)cc2)[C@@H]1O`, -0.0436; as for `Cc1c(NC(=O)/C(C#N)=C/C=C/c2ccccc2[N+](=O)[O-])c(=O)n(-c2ccccc2)n1C`, 4.71.
Regarding `CCC[C@@H]1C[C@@]1(CCC)[C@@H](NP(=O)(c1ccccc1)c1ccccc1)c1ccc(Cl)cc1`, the z-score was -2.26.
The result for `C=CCN1C(=O)[C@]2(CC=C)N=C(c3ccc(OCCCO)cc3)O[C@@H]2c2ccccc21` reads -0.436; that for `O=C1c2ccccc2[C@](Cc2ccccc2I)(C(=O)NCCN2CCOCC2)[C@H](c2ccc(CO)cc2)N1Cc1ccccc1`, -0.825.
As to `COC(=O)[C@@]1(Cc2ccc(F)cc2)[C@H]2c3cc(C(=O)N4CCCC4)n(CCc4c[nH]c5ccc(OC)cc45)c3C[C@H]2CN1C(=O)c1ccccc1`, the z-score is -3.28.
As for `O=C1c2ccccc2[C@](Cc2ccccc2I)(C(=O)NCc2ccccc2)[C@H](c2ccc(CO)cc2)N1C1CCCCC1`, the figure is -0.216.
Consider `COCC(=C=CC[C@H](O)c1cccc(OCCO)c1)C[C@H](O)c1ccccn1`, for which the z-score is -1.
On to `CN1C2C=C(CCCO)C(C3C(=O)N(C(N)=O)C(=O)C32)C1c1cccs1` (stereo unspecified), for which the z-score is 0.359.
`CN(C)CCCNC(=O)[C@@H]1c2ccccc2C(=O)N(Cc2ccc(OC(F)(F)F)cc2)[C@H]1c1ccc(CO)cc1`: the z-score is 0.0681.
The result for `CC(C)(C)OC(=O)CC[C@]1(C(=O)NCCN2CCOCC2)N=C(c2ccc(OCCCO)cc2)O[C@H]1c1ccccc1` reads 0.66; that for `CC(C)CNC(=O)[C@@H]1c2ccccc2C(=O)N(Cc2cc(F)cc(C(F)(F)F)c2)[C@H]1c1ccc(CO)cc1`, -0.621.
As for `C=C(/C(=C/C[C@@H](OC(=O)c1ccncc1)c1ccc(OCCO)cc1)c1cc(C(=O)OC)ccc1OC)C(C)C`, the figure is -0.432.
Turning to `C=C(CCCC)/C(=C/C[C@@H](OC(=O)c1ccncc1)c1cccc(OCCO)c1)c1cnc2ccccc2c1`, the z-score is -0.562.
The result for `C=CCOC(=O)[C@H]1[C@@H]2C(=O)O[C@@H](c3ccccc3)[C@@H](c3ccccc3)N2[C@@H](c2ccc(OCCOC(=O)[C@H]3C[C@H]4C(=O)N[C@@H](Cc5ccccc5)C(=O)N4[C@H]3c3cccc(OCCO)c3)cc2)[C@]12C(=O)Nc1ccc(I)cc12` reads 0.959.
The result for `Cc1ccc(S[C@]2(C(=O)NC3CC3)CC(=O)N(Cc3ccccc3Cl)[C@@H]2c2ccc(CO)cc2I)cc1` reads -0.447.
As for `C[C@@H]1ON(c2ccc(C(=O)OC(C)(C)C)cc2)[C@H](c2ccc(Br)cc2)[C@H]1C(=O)N1C(=O)OC[C@H]1Cc1ccccc1`, the figure is -0.65.
